Laboratory results as given in ChEMBL document CHEMBL4513216, “Probing the Open Global Health Chemical Diversity Library for Multistage-Active Starting Points for Next-Generation Antimalarials” (ACS Infect Dis, 2020).
Among all 69,000 compounds or so, about 8,600 (12%) showed an effect of 50% or more. The sample as a whole holds a higher share of strong results than the screen did.

system: Plasmodium berghei; assay: Screen against P. berghei liver stage (PbLuc), transformed with Luciferase, at 10uM; format: functional, HepG2; conditions: tested at 10 uM

Row | Compound | INHIBITION [%]
1 | CC(C)(C)c1noc(CCC(=O)N2CCN(Cc3ccco3)CC2)n1 | 19.9
2 | COCC(=O)NCc1cccc(OCCN(C)C2CCOCC2)c1 | 88.1
3 | COCc1cc(CN(C)C(=O)CCC(=O)Nc2cc(C)ccc2F)n[nH]1 | 34.4
4 | CS(=O)(=O)c1cn[nH]c1C1CCCCN1C(=O)c1cnccn1 (stereo unspecified) | -21.4
5 | Cc1cc2n(n1)CC(CNC1CCN(Cc3ccncc3)CC1)CN2 (stereo unspecified) | 16.1
6 | OC(COCc1cccs1)CSc1nnc2ccccn12 (stereo unspecified) | 56.5
7 | CN1CCC(Oc2ccc(NC(=O)c3ccccc3)cc2)CC1 | 21.7
8 | CCCc1n[nH]c(C2CN(Cc3nnc(C4CCC4)o3)CCO2)n1 (stereo unspecified) | -25.8
9 | Cc1cccc(C2(CNC(C)c3nnc(C)o3)CCCC2)c1 (stereo unspecified) | -10.2
10 | CN(C)CCNC(=O)c1cc2n(n1)CCN(C(=O)CC(C)(C)C)C2 | -15.7
11 | CCN1CC(C(=O)NCCCc2nc(C)c(C)s2)CC1=O (stereo unspecified) | 45.8
12 | O=C(CN1CCCCCC1)N1CCc2nnc(C3CCCNC3)n2CC1 (stereo unspecified) | 30.4
13 | CC(=O)NCC1CCN(c2cc(C)nc(-c3ccncc3)n2)CC1 | 33.3
14 | COCCN(Cc1ccc(F)cc1Cl)C(=O)c1cc(C)n[nH]1 | 32.5
15 | O=C(O)[C@]12CCCN(Cc3ccco3)C[C@H]1CN(c1ncccn1)C2 | 42.6
16 | NC(=O)c1ccc(OCCCN2C[C@H](C3CC3)[C@@H](N)C2)cc1 | -13.4
17 | CC(C)N1CCC2(CC1)C(=O)N(c1cccnc1)c1ccc(F)cc12 | 28.2
18 | CCc1nnc2n1CCN(CC(O)c1ccc3c(c1)OCCO3)C2 (stereo unspecified) | 22.333
19 | Cc1nc(CNC(C)c2ccc(S(=O)(=O)N(C)C)cc2)no1 (stereo unspecified) | 45.7
20 | Cc1csc(CNC(=O)N2CCCC(c3nncn3C)C2)n1 (stereo unspecified) | -23.9
21 | COC(=O)CN(C(=O)c1ccc(-n2ccnc2)cc1)C1CC1 | 6.23
22 | O=C(CCN1CCOC(CNc2cccnn2)C1)NC1CCCCC1 (stereo unspecified) | 9.64
23 | O=C(CC1CCCCC1)N1CCC(c2ncc3c(n2)CCNC3)CC1 | 47.2

Row | Compound | INHIBITION [%]
24 | CCC(CO)NCc1ccc(-c2ccc(Br)cc2)o1 (stereo unspecified) | -11.6
25 | Cn1cc(C2CCCN2C(=O)COCCOc2ccccc2)cn1 (stereo unspecified) | 44.1
26 | O=C(O)C1CCCN(C(=O)CCn2ccc3c(Br)cccc32)C1 (stereo unspecified) | 34.2
27 | CCC(C)NC(=O)c1snnc1-c1ccc(OC)cc1 (stereo unspecified) | 74
28 | O=C(c1ccc(Cn2cc(Br)cn2)cc1)N1CCCC1 | 53.5
29 | Cc1noc(C)c1CN(C)CCC(=O)N1CCc2sccc2C1 | 0.932
30 | O=C(Nc1cnccn1)[C@@H]1COC[C@H]2CN(c3ncc(F)cn3)C[C@H]21 | -22.7
31 | Cc1nc(C2CCCN(C(=O)c3ccnc(N(C)C)c3)C2)no1 (stereo unspecified) | -27
32 | Cc1ccccc1C(=O)N1C[C@@H]2C(CN(C)CCc3ccccn3)[C@@H]2C1 (stereo partly specified) | 55.4
33 | CN1CC[C@@H]2[C@@H](CO[C@H]2CNC(=O)c2nccn2C)C1 | -17.7
34 | COc1ncccc1C(=O)NC1(c2cccc(F)c2)CCOCC1 | 65.3
35 | CCCc1ccc(C(=O)N2Cc3c(Cn4ccnc4)nn(C)c3C2)cc1 | 78.8
36 | Cc1noc(C)c1CN(C)Cc1nc(N)c2ccccc2n1 | 20.9
37 | NC(=O)CN1CCC(NC(=O)COCCOc2ccccc2)CC1 | 31.6
38 | CCS(=O)(=O)N1CCC2(CC1)c1ncc(-c3cccnc3)n1CCN2C | 24.9
39 | O=C1Nc2ccccc2C12CCCN(Cc1ccc3c(c1)OCCO3)C2 (stereo unspecified) | 43.3
40 | Cn1cc(C(=O)N2CCCC2c2[nH]ncc2C(N)=O)cn1 (stereo unspecified) | 7.52
41 | CCNC(c1cccnc1)c1ccc(F)cc1F (stereo unspecified) | 30.6
42 | CNc1cc(C)nc(C2CCN(CCO)CC2)n1 | -2.09
43 | COc1cc(N2C[C@@H]3COC[C@]3(COc3ccc(C#N)cn3)C2)ncn1 | 71.1
44 | CCC(NC(=O)C1CCN(S(C)(=O)=O)CC1)c1ccc(C)cc1C (stereo unspecified) | 88
45 | CC(C)N(CCNc1nc(C2CCCC2)nc2c1cnn2C)C(C)C | 81.1
46 | CN(C)c1ncccc1CNC(=O)NCc1ccco1 | -36.3

Row | Compound | INHIBITION [%]
47 | COCC(=O)N1CC[C@H]2C[C@H](c3nnc(C4CC4)o3)O[C@@H]2C1 | -6.3
48 | O=C(Nc1nc2c(s1)CN(S(=O)(=O)C1CC1)CC2)c1ccc(Cl)s1 | 73.3
49 | CC(C)(O)CCc1cccc(C(=O)N2CCC[C@H]2C(N)=O)c1 | 40.2
50 | COc1ccc(C2(C(=O)N3CC(c4cccnc4)C3)CC2(C)C)cc1 (stereo unspecified) | 55.4
51 | Cc1ccccc1-n1nc(C)c(CN(C)C(C)Cc2ccccn2)c1C (stereo unspecified) | 24
52 | Cc1c(C2CCCN(C(=O)c3cccnc3)C2)n2c(nc1=O)CCC2 (stereo unspecified) | -73.1
53 | Cc1n[nH]c(CCC(=O)N2CCOC(Cc3ccccc3)C2)c1C (stereo unspecified) | 7.19
54 | Cc1cc(CCC(=O)NCc2nccn2C)ccc1Br | 46.1
55 | Cc1[nH]c2ccc(CNc3cc(C(N)=O)ccn3)cc2c1C | 16.9
56 | Cc1cccc(OCc2ccc(C(=O)N3N=CCC3(O)C(F)(F)F)o2)c1 (stereo unspecified) | 69.2
57 | CCOc1cccc(CNC(=O)c2cnn(CC)c2C(F)(F)F)c1 | -15.3
58 | COc1cccc(CN2CCC(CO)(Cc3ccc(Cl)cc3)CC2)c1O | 85.4
59 | c1ccc2c(c1)N(CC1CCOC1)CC21CCN(c2cnccn2)CC1 (stereo unspecified) | 84.7
60 | CCCN(Cc1nc(-c2ccoc2)oc1C)CC1CCCO1 (stereo unspecified) | -13.1
61 | Cc1cnn(C2CN(c3ncnc4[nH]ccc34)C2)c1 | 15
62 | Cc1cnc(C)c(N2CCC3(CCCN(C4CCOCC4)C3=O)C2)n1 (stereo unspecified) | -30
63 | Cc1ccccc1Cn1nnc2cc3c(cc2c1=O)OCCO3 | 37.5
64 | NC(=O)COc1ccc(CNCc2cc(F)cc(F)c2)cc1 | -28
65 | COCCc1noc(CNC2CCCC(C)(C)C2)n1 (stereo unspecified) | 20.2
66 | CC(O)CN1CCC(=O)N(Cc2ccccc2)Cc2ccccc21 (stereo unspecified) | 28.3
67 | CCn1nc(C)c(CN(CCOC)C(=O)c2ccc(=O)[nH]n2)c1C | -65
68 | Cc1ccc(CN2CCCn3cnc(COCC4CC4)c3C2)o1 | -49.1
69 | CCC(O)CN1CCN(C(=O)c2ccn(C)c(=O)c2)CC1 (stereo unspecified) | 13.3

Row | Compound | INHIBITION [%]
70 | Cc1cccc(NC2CCN(C(=O)Nc3ccccn3)CC2)n1 | 28.8
71 | O=C(c1ccnnc1)N1CCN2C[C@H](OCc3ccccn3)C[C@H]2C1 | -5.05
72 | CC(Nc1cccc2c1OCCO2)C(=O)Nc1ccc(S(N)(=O)=O)cc1 (stereo unspecified) | -24.9
73 | CNC(=O)CN1CCOCC2(CCCN(Cc3ccc(F)cc3)C2)C1 (stereo unspecified) | 53.1
74 | CCC[C@@H]1CN(Cc2ccccc2SC)C[C@H]1NC(C)=O | -7.53
75 | c1cncc(-c2nnc([C@H]3CCN(CC4CCCCC4)C3)o2)c1 | 55.9
76 | c1csc(CN2Cc3nccn3CC(Cn3cncn3)C2)c1 (stereo unspecified) | -22.1
77 | Cc1nc(C)c2c(n1)CCN(Cc1ccco1)CC2 | -53.2
78 | Cc1cc(S(=O)(=O)N2CCc3ccc(F)cc32)cc(C(=O)O)c1C | 61.3
79 | Cc1ccsc1C1CCCCCN1Cc1cn(C)nc1C (stereo unspecified) | 49
80 | Cc1cc(C(=O)NCCc2cn3nc(C)sc3n2)c(C)o1 | -98.6
81 | CN(CC1CC1)c1ccc2ccc(C(=O)NCCN3CCOCC3)cn12 | 23.2
82 | CS(=O)(=O)c1cn[nH]c1C1CCCN(C(=O)Cn2cccn2)C1 (stereo unspecified) | 2.71
83 | COCCNc1ccc(CC2CCCN(C3CCOCC3)C2)nn1 (stereo unspecified) | 7.71
84 | CCCOc1ccc(CNCCn2cccn2)cc1 | 30.5
85 | CN1CCC(N(C)CCC(=O)N2CCC(Cc3ccc(F)cc3)CC2)C1 (stereo unspecified) | 66.4
86 | CN(C)CCN1CC(C(=O)N(C)Cc2cc3cc(F)ccc3[nH]2)CC1=O (stereo unspecified) | 52.2
87 | COc1ccc(C(CO)NC(=O)Nc2cccc(C(C)=O)c2)cc1 (stereo unspecified) | -6.51
88 | Fc1cc(CN2CCOC3(CCOCC3)C2)ccc1Cl | -27.8
89 | Cc1cc(OCc2cccc(F)c2)ccc1NC(=O)C(C)NC(N)=O (stereo unspecified) | 48.3
90 | O=C(NCCc1coc(-c2ccc(F)cc2)n1)NC1CCC(O)CC1 (stereo unspecified) | 54.6
91 | CN(C)C[C@@H]1CCC[C@@H]2CN(c3cccnc3)C[C@@H]21 | -11
92 | O=C(c1cc2cc(F)ccc2[nH]1)N1CCCCC1Cn1cccn1 (stereo unspecified) | -12.2

Row | Compound | INHIBITION [%]
93 | CCc1nccn1CCC(=O)N1CCCC1c1cncc(NC)n1 (stereo unspecified) | 2.365
94 | c1cncc(C2COC3(CCN(Cc4nccs4)CC3)C2)c1 (stereo unspecified) | 36.2
95 | O=C(NC1CCN(C2CC2)CC1)N1CCN(c2cnccn2)CC1 | 37.9
96 | O=C(CN1CCCC1c1nc2cc(F)ccc2[nH]1)NCc1ccccn1 (stereo unspecified) | 50.1
97 | CCc1cc(NCc2ccccc2CN2CCCC2)n2ncnc2n1 | 11.1
98 | CO[C@@H]1CCN(Cc2cccs2)[C@H]1Cc1ccncc1 | 62.5
99 | CC(C)N(C)S(=O)(=O)c1ccc2c(c1)CCN(C(=O)c1cccnn1)C2 | 23.2
100 | Cc1ccc(CN2CC[C@H]3CO[C@H](CN(C)Cc4ccco4)[C@H]3C2)s1 | 18.7
101 | Cc1cccc(C(Nc2nccc(-c3ccc(C)nc3C)n2)C2CC2)n1 (stereo unspecified) | -11.2
102 | COc1ccc(CN2CCO[C@H]3CN(C4CCC4)CC[C@H]3C2=O)cc1 | 17.2
103 | Cc1cncc(C2CCCN2CCO)n1 (stereo unspecified) | 0.696
104 | CCNc1nc(C)c(C(=O)N2CCC(C(O)Cc3ccccc3)CC2)s1 (stereo unspecified) | 53.9
105 | COCc1cn(CC2CCN(Cc3c(C)[nH]c4ccccc34)CC2)nn1 | 15.8
106 | COc1cccc(COCC(=O)N2CCCC(c3ccn[nH]3)C2)c1 (stereo unspecified) | 45.7
107 | CN(C)C(=O)N1CC[C@@H](O)[C@@H]1Cc1ccccc1 | -14.7
108 | O=C1CC[C@H]2[C@H](CCN2C(=O)C2CCCO2)N1Cc1ccncc1 (stereo partly specified) | 8.69
109 | COC(=O)N1CC[C@@]2(O)CCCC[C@H]2[C@@H]1c1ccc2c(c1)OCO2 | 42.3
110 | O=C(c1ccco1)N1CC[C@H]2[C@H]1CC(=O)N2c1cccnc1 | -5.89
111 | CCN(C)C(=O)c1ccc(N(C)Cc2cc(-c3ccncc3)no2)nc1 | 5.17
